Beta cell apopt – blocks beta cell apoptosis. AID 435005. INS-1E cytokine-induced death, ATP luminescence, 48 h; percent of positive-control rescue, neutral wells zero. 300,000 compounds, 0.8% hits. protection from apoptosis, % (concentration not given with the values);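 active = Every replicate reaches about 75%, or at least half do and their mean reaches it too, limit read from the data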;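 also: 0% = cytokine-treated negative control wells and 100% = positive control rescue; higher means more ATP so stronger rescue from cytokine killing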
MPTP inh – blocks calcium-induced mitochondrial swelling. inhibition, % at 10 µM. isolated mouse mitochondria, Ca2+ swelling absorbance, 30 min. 360,000 compounds, 1.4% hits. AID 602449;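 active = inhibition of 50% or more, scaled per plate between neutral and stimulator controls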;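 also: 0% = DMSO wells given calcium and 100% = 1 mM EGTA wells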
GRIN3A LBD mod – modulates the human NR3A ligand-binding domain; AID 1259313; 340,000 compounds, 2.5% hits; NR3A LBD differential scanning fluorimetry, Tm shift; 0% = protein alone, 100% = glycine-bound protein; Tm shift relative to glycine control, % at 25 µM;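 active = melting temperature shift of at least 10% of the positive control shift, at one fixed dose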
SKKanGAS inh – SKKanGAS growth inhibition; S. pyogenes SKKanGAS, kanamycin growth, BacTiter-Glo, 6 h; 300,000 compounds, 1.3% hits; inhibition, % at 7.5 µM; AID 1662;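 active = mean replicate score, as percent of positive control median, at least 50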;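 also: strain carries kanamycin resistance gene driven by streptokinase promoter and grows in 40 µg/ml kanamycin; loss of luminescence reflects streptokinase promoter inhibition or plain growth inhibition; 0% = median of DMSO wells and 100% = positive control at its reference dose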
CSC inhib – cancer stem cell inhibition. cancer stem cell-like cells viability, luminescence. inhibition, % at 7.5 µM. 300,000 compounds, 1.1% hits. AID 2717; in the data active = inhibition above about 75%; tested in HMLE shEcad cells
Mdm2-MdmX inh – disrupts the human Mdm2-MdmX interaction; 330,000 compounds, 3% hits; SaOS-2 split-luciferase Mdm2/MdmX complementation, luminescence; O15151+Q00987; inhibition, % at 8 µM;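 active = inhibition of at least 50% at 8 µM in the primary screen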
Target sequence (O15151 whole entry, looked up): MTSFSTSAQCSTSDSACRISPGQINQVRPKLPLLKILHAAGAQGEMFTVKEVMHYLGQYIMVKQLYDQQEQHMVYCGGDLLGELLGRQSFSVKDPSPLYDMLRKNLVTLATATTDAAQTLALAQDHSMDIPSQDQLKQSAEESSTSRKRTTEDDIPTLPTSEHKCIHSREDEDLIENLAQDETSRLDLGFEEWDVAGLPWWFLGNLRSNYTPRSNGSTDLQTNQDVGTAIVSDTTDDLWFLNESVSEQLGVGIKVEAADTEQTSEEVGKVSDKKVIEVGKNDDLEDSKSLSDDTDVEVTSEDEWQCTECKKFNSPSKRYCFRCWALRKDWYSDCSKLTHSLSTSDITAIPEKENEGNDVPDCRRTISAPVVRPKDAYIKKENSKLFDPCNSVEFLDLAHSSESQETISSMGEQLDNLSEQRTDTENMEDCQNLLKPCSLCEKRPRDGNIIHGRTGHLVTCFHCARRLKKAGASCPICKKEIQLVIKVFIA
Target sequence (Q00987 whole entry, looked up): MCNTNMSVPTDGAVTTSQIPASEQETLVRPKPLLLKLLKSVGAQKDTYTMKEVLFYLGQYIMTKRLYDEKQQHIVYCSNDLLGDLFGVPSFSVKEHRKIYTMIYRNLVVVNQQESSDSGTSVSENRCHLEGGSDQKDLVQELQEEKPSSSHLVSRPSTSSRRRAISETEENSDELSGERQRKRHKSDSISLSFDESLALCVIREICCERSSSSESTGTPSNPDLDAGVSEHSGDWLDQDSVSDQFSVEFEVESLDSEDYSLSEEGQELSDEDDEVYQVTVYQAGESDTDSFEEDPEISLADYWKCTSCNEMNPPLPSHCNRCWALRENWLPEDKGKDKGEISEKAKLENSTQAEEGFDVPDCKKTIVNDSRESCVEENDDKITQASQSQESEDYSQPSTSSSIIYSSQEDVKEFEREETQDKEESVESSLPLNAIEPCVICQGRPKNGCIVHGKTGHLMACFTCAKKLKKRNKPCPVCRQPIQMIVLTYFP
An asterisk follows results filed as active; x = not tested or not shown. In the library only some 6.9% were active in any assay of this set; here they are far more common.

SMILES	Beta cell apopt	MPTP inh	GRIN3A LBD mod	SKKanGAS inh	CSC inhib	Mdm2-MdmX inh
COCCCNC(=O)CSc1nc2cc(C(=O)NCCOC)ccc2c(=O)n1Cc1ccc2c(c1)OCO2	11	0	0	2	0	13
COc1ccc(-c2nn(-c3ccccc3)cc2C(=O)N(C)CC(=O)Nc2cccc(F)c2)cc1	15	1	11*	x	80*	10
O=C(Nc1cccnc1Cl)c1cc2c(s1)-c1ccccc1OC2	4	-2	0	-10	7	-3
Cc1ccc(-n2sc3ccccc3c2=O)cc1S(=O)(=O)N1CCCCC1	0	41	-9	90*	0	12
O=C(/C=C/c1ccccc1)c1c[nH]c2ccccc12	1	2	25*	-12	7	-194
CCn1c(CC(=O)Nc2ccc(F)cc2)nnc1SCC(=O)N1CCOCC1	-1	-1	0	-2	-19	-4
CCOC(=O)C1=NN(C(=O)c2ccc(C)cc2)C(O)(c2ccc(Cl)cc2)C1 (stereo not drawn)	-1	35	-13	55*	-2	5
COc1ccccc1/C=C/c1ccc2cccc(O)c2n1	18	0	-2	97*	29	-53
Cc1csc(SCC(=O)Nc2nc3ccccc3s2)n1	4	-7	-22	1	1	5
O=C(Nc1ccccc1SCC1CSc2nc3ccccc3c(=O)n21)c1ccccc1 (stereo not drawn)	4	-1	-3	-1	-3	15
CC(=O)c1c(C)oc2ccc(N(C(C)=O)S(=O)(=O)c3ccc(F)cc3C)cc12	8	2	2	13	1	28
CC(C)C[C@@H](NC(=O)C1CCC(CNC(=O)[C@H](Cc2ccccc2)NC(=O)OC(C)(C)C)CC1)C(=O)O (stereo partly drawn)	x	0	1	-3	x	-15
O=C(CCNC(=O)c1ccco1)Nc1ccc(N2CCOCC2)cc1	-1	2	-1	2	-18	-3
O=C(O)c1ccc(N=Nc2c(O)ccc3ncccc23)cc1	47	9	12*	12	48	-25
CN(CCCNC(=O)COc1cc(=O)n(C)c2ccccc12)Cc1ccccc1	2	-1	0	5	19	19
CCC(C)NC(=O)C1CCN(S(=O)(=O)c2cc([N+](=O)[O-])ccc2Cl)CC1 (stereo not drawn)	6	1	-1	3	37	5
CN(C)S(=O)(=O)c1ccc(N2CCCC2)c(C(=O)NC2CCC(O)CC2)c1 (stereo not drawn)	0	-3	-2	-8	-6	14
Cc1cc(=O)n2[nH]c(SCc3ccccc3Cl)nc2n1	2	2	18*	11	-4	-5
O=C1OCCN1C(=O)[C@H]1[C@H](c2ccc(Cl)cc2)C(c2ccccc2)=NN1c1ccc(Br)cc1	x	2	15*	x	x	3
COc1cc(OC)c2ccc(=O)oc2c1C(CCN1CCOCC1)c1ccc2c(c1)OCO2 (stereo not drawn)	x	-1	15*	x	x	44
c1ccc(-c2ccc(C3=Nn4c(nnc4-c4cccs4)SC3)cc2)cc1	x	6	2	51*	6	23
Cc1nnn(-c2nonc2N)c1C(=O)N/N=C/c1cccc2ccccc12	3	2	33*	-5	-8	19
O=C(Nc1ccccn1)c1ccc(CN(c2ccccc2)S(=O)(=O)c2ccccc2)cc1	x	1	-2	-1	23	-5
Oc1c(CN2CCOCC2)cc(COCc2ccccc2)c2cccnc12	98*	-3	-7	29	48	x
Cc1ccc(CN2CCSc3ccc(C(=O)NCc4ccco4)cc32)cc1	-6	7	1	-13	84*	30
SMILES	Beta cell apopt	MPTP inh	GRIN3A LBD mod	SKKanGAS inh	CSC inhib	Mdm2-MdmX inh
Nc1c(S(=O)(=O)c2ccccc2)c2nc3ccccc3nc2n1/N=C/c1ccco1	13	1	13*	35	x	31
CC1(c2nnnn2-c2ccc3c(c2)OCCO3)CCC(=O)N1Cc1cccnc1 (stereo not drawn)	x	-2	x	x	x	x
CCN1C2=NCCCN2c2ccccc21	-2	0	11*	1	5	14
CN(CC1CCOCC1)C(=O)CC1C(=O)NCCN1Cc1ccc(-c2ccccc2)cc1 (stereo not drawn)	-3	0	-1	-4	-9	1
CCOc1ccc(OCCCC(=O)N2CCN(S(=O)(=O)c3ccc(Cl)cc3)CC2)cc1	3	-1	2	-4	-8	11
O=C(CON=C1c2ccccc2-c2ccccc21)NC12CC3CC(CC(C3)C1)C2	-9	7	-2	34	179*	26
C[C@H](CO)N1C[C@H](C)[C@@H](CN(C)Cc2ccncc2)Oc2c(NC(=O)Cc3ccccc3)cccc2C1=O	-2	0	-1	x	2	13
COc1ccc(F)cc1CSc1nnnn1-c1ccc(O)cc1	x	2	-10	0	22	19
Cn1nc(CC(=O)N2CCN(c3ccccc3)CC2)c2ccccc2c1=O	2	0	-1	-11	-8	16
CSc1cccc(NC(=O)Nc2nc3c(C)cccc3s2)c1	9	17	18*	3	28	28
CCn1nc(C(=O)OC(C(=O)c2c[nH]c3ccccc23)c2ccccc2)c2ccccc2c1=O (stereo not drawn)	3	1	20*	14	17	16
Cc1cc(S(=O)(=O)NCc2ccccc2)ccc1OCC(=O)NCc1ccccn1	-4	-1	0	3	-2	16
COC(=O)/C=C1\SC(=NC(=O)c2cccc([N+](=O)[O-])c2)NC1=O	2	-1	13*	5	x	0
COc1cc(C(=O)Nc2ccc(NC(=O)c3cccc(Cl)c3)nc2)cc(OC)c1OC	x	0	27*	13	x	36
CCCc1cc(=O)oc2c(C)c(OS(C)(=O)=O)ccc12	-2	0	16*	-2	33	-14
O=C(N/C(=C\c1ccco1)C(=O)N1CCCC(CO)C1)c1ccccc1 (stereo not drawn)	-3	0	0	-4	-3	0
COc1ccc(/C=N/NC(=O)c2ccncc2)c(OC)c1	0	-1	20*	-5	-1	11
COc1cccc2c1nc(C)c1cc(C)oc12	5	-1	-2	-5	-2	18
COc1ccc(/C=C/C(=O)c2ccncc2)c2ccccc12	100*	4	-3	2	176*	35
O=c1c(Cl)c(NCc2ccccc2Cl)cnn1C12CC3CC(CC(C3)C1)C2	13	12	-5	5	95*	24
CC(=O)OCC(=O)C1(O)CCC2C3CC(F)C4=CC(=O)CCC4(C)C3C(O)CC21C (stereo not drawn)	x	-2	-3	x	x	x
Cc1ccccc1-n1ncc2c1CC(C)(C)CC2NC(=O)c1snnc1C (stereo not drawn)	6	0	2	3	-9	6
C=CCNC(=O)C1CCN(S(=O)(=O)c2cccs2)CC1	x	1	3	22	-4	34
O=C(CSc1nnc(-c2c[nH]c3ccccc23)o1)c1ccc(-c2ccccc2)cc1	-1	2	24*	18	-15	-12
